Results taken from PubChem BioAssay AID624260 (Broad Institute, 2012).
Among all 44,000 compounds or so, about 30 (0.07%) were called active. Roughly 1% stayed inconclusive and do not appear here. Rule as the data show it: active = inhibition above about 54% (passing the limit was not always enough); inconclusive = no clear call, values can overlap the other calls. Only a selection was taken, and actives are over-represented in it overall.

Molecular target: Histone-lysine N-methyltransferase NSD2 (Homo sapiens) (UniProt O96028)
Sequence (O96028 whole entry, looked up): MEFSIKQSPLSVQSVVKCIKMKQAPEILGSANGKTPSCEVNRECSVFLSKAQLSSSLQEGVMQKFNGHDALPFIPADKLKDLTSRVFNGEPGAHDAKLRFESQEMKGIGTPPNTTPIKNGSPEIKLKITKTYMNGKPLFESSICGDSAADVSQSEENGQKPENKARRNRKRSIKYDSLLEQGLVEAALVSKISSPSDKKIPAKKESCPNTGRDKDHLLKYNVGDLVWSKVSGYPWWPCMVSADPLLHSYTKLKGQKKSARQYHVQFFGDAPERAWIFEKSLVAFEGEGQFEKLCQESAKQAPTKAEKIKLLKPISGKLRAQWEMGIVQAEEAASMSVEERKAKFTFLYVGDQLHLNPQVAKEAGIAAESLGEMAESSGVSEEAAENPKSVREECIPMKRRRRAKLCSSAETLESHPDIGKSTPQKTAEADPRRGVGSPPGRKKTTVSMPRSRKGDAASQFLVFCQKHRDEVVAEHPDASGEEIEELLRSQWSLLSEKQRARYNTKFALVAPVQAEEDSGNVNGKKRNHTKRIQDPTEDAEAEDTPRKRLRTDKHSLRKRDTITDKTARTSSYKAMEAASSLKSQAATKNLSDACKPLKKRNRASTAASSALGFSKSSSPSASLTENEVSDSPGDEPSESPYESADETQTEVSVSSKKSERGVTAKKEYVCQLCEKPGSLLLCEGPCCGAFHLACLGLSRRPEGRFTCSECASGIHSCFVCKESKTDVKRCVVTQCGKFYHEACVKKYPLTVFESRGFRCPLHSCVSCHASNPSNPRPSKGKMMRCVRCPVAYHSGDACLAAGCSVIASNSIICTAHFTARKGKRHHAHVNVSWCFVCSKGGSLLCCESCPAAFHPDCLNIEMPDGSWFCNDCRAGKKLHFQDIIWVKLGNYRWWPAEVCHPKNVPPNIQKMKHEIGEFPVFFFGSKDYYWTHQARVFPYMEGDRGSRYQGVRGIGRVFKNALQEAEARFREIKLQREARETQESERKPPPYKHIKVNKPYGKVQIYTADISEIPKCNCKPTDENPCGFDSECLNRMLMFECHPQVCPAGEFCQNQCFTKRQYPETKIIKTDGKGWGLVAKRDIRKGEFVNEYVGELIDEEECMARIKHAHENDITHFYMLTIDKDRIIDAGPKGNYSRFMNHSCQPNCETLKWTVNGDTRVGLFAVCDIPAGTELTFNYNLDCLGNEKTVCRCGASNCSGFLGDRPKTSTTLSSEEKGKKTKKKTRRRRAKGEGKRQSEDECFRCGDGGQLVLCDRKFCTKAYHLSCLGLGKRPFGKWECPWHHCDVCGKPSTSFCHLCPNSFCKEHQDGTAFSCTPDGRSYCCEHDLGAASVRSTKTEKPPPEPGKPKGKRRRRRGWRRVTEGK
Assay: inhibitors of human NSD2, primary screen, biochemical, plate reader, single point (AID 624260);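 also: inhibitors reduce the monomethyl H3K36 fluorescence signal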
Details: NSD2-SET H3K36me1 DELFIA fluorescence, at 12.5 µM, stronger effect = higher value

inhibition, inactive:
CCCNC(=O)N(C)C[C@H]1Oc2ncc(C#Cc3ccncc3)cc2C(=O)N([C@@H](C)CO)C[C@@H]1C 4.58%
C[C@H](NC(=O)C[C@@H]1CC[C@H](NC(=O)CN2CCOCC2)[C@H](CO)O1)c1ccccc1 -3.53%
COCC#Cc1ccc2c(c1)O[C@@H](CN(C)S(C)(=O)=O)[C@H](C)CN([C@H](C)CO)S2(=O)=O -5.23%
CC(C)CC#Cc1ccc2c(c1)O[C@H](CN(C)C(=O)c1cccnc1)[C@@H](C)CN([C@H](C)CO)S2(=O)=O 0.112%
CC(C)NC(=O)N(C)C[C@H]1Oc2ncc(C#CC3(O)CCCC3)cc2C(=O)N([C@H](C)CO)C[C@@H]1C -3.09%
C[C@@H]1CN([C@@H](C)CO)C(=O)c2cc(C#Cc3ccncc3)cnc2O[C@@H]1CN(C)C(=O)CN(C)C 3.43%
C[C@H]1CN([C@@H](C)CO)C(=O)c2cc(-c3ccncc3)cnc2O[C@@H]1CN(C)C(=O)c1cccc(F)c1 -0.363%
C/C=C/c1ccc2c(c1)O[C@@H](CN(C)C(=O)Cc1ccccc1)[C@H](C)CN([C@@H](C)CO)S2(=O)=O 5.94%
Cc1noc(C)c1S(=O)(=O)Nc1ccc2c(c1)CC(=O)N([C@@H](C)CO)C[C@@H](C)[C@H](CN(C)S(=O)(=O)c1cccs1)O2 -2.26%
C[C@H](O)C#Cc1ccc2c(c1)O[C@@H](CN(C)C(=O)C1CC1)[C@H](C)CN([C@H](C)CO)S2(=O)=O 3.98%
COCC(=O)N(C)C[C@@H]1Oc2cc(C3=CCCC3)ccc2S(=O)(=O)N([C@@H](C)CO)C[C@H]1C -2.03%
C[C@@H]1CN([C@H](C)CO)C(=O)c2cc(C3=CCCCC3)cnc2O[C@@H]1CN(C)C(=O)c1ccc2c(c1)OCO2 -0.482%
C[C@@H]1CN([C@H](C)CO)C(=O)c2cc(NS(=O)(=O)c3cn(C)cn3)ccc2O[C@@H](C)CCCCO[C@@H]1CN(C)C(=O)CCC(F)(F)F -0.203%
CCC(=O)N(C)C[C@@H]1Oc2cc(-c3ccc(OC)cc3)ccc2S(=O)(=O)N([C@@H](C)CO)C[C@H]1C 1.75%
C[C@@H]1CN([C@@H](C)CO)S(=O)(=O)c2ccc(C#Cc3cccnc3)cc2O[C@@H]1CN(C)C(=O)CN(C)C 0.378%
C[C@@H]1CN([C@H](C)CO)C(=O)c2cc(C#CCN(C)C)cnc2O[C@@H]1CN(C)C(=O)Cc1cccnc1 -1.47%
C[C@H](CO)N1C[C@H](C)[C@@H](CN(C)C(=O)C2CCCCC2)Oc2cc(C3=CCCC3)ccc2S1(=O)=O -2.1%
C[C@H](CO)N1C[C@H](C)[C@H](CN(C)Cc2ccncc2)Oc2cc(-c3cncnc3)ccc2S1(=O)=O -4.69%
C[C@H](CO)N1C[C@H](C)[C@H](CN(C)Cc2ccccc2)OCCCC[C@H](C)Oc2ccc(NC(=O)c3ccccc3)cc2C1=O 8.82%
CCC(=O)N(C)C[C@H]1Oc2cc(/C=C/c3ccccc3)ccc2S(=O)(=O)N([C@H](C)CO)C[C@@H]1C 2.05%
Cc1ccccc1S(=O)(=O)N(C)C[C@@H]1OCc2ccccc2-c2c(n(C)c3ccccc23)C(=O)N([C@H](C)CO)C[C@H]1C -9.38%
O=C(C[C@H]1CC[C@@H](NC(=O)Nc2ccc(F)cc2)[C@H](CO)O1)NCc1cccc(F)c1 9.13%
C[C@H](CO)N1C[C@H](C)[C@@H](CN(C)Cc2ccccc2)OCCCC[C@H](C)Oc2ccc(NC(=O)Cc3ccccc3)cc2C1=O -3.29%
C[C@H](CO)N1C[C@H](C)[C@@H](CN(C)S(=O)(=O)c2ccccc2)Oc2ncc(-c3ccncc3)cc2C1=O 4.23%
COC(=O)C[C@H]1C=C[C@H](NC(=O)Nc2ccc(C(F)(F)F)cc2)[C@@H](CO)O1 -4.85%
C[C@H](CO)N1C[C@H](C)[C@@H](CN(C)C)Oc2cc(C#Cc3ccccc3)ccc2S1(=O)=O -6.31%
C[C@@H]1CCCCO[C@@H](CN(C)C(=O)Cc2ccccc2)[C@H](C)CN([C@@H](C)CO)C(=O)c2cc(NC(=O)Nc3ccc4c(c3)OCO4)ccc2O1 -3.09%
C[C@@H]1CN([C@@H](C)CO)C(=O)c2c(c3ccccc3n2C)-c2ccccc2CO[C@@H]1CN(C)S(=O)(=O)c1ccc(F)cc1 -1.17%
C[C@@H]1CN([C@H](C)CO)S(=O)(=O)c2ccc(C#CCN(C)C)cc2O[C@H]1CN(C)C(=O)CC1CC1 2.71%
C[C@@H]1CN([C@H](C)CO)C(=O)c2cc(NC(=O)C3CCCCC3)ccc2O[C@@H](C)CCCCO[C@H]1CN(C)S(C)(=O)=O -14.3%
C[C@@H]1CN([C@@H](C)CO)C(=O)Cc2cc(NC(=O)C3CC3)ccc2O[C@H]1CN(C)C(=O)NC1CCCCC1 4.29%
O=C(Nc1ccc2c(c1)[C@H]1C[C@@H](CC(=O)N3CCc4ccccc4C3)O[C@H](CO)[C@H]1O2)Nc1ccccc1F 2.01%

inhibition, active:
Cc1[nH]c(/C=C2\C(=O)Nc3ccc(S(=O)(=O)Cc4c(Cl)cccc4Cl)cc32)c(C)c1C(=O)N1CCC[C@@H]1CN1CCCC1 67.1%
